# According to PubChem BioAssay (NCATS):
# Results filed as inconclusive are left out. Values without a mark were called inactive. Calls come from the whole dose curve; as a rule, active = well fitted cell-killing curve with a large enough effect; inconclusive = small, poorly fitted or top-dose-only effect; inactive = flat fitted curve, though single readings scatter.
# Experiment: Cell Viability - LYMP2-016 (AID 984); note: nearly all actives have a fitted effect of over 55% in size
# Details: LYMP2-016 lymphoblastoid cell viability, qHTS; series mostly up to 92.2 µM; activity change, negative = cytotoxicity: at the top concentration
# From the text: NIH Chemical Genomics Center [NCGC]
# NIH Molecular Libraries Screening Centers Network [MLSCN]
# National Institutes of Environmental Health Sciences [NIEHS]
# National Toxicology Program [NTP]
# We have developed a 1536-well cell-based assay for quantitative high throughput screening (qHTS) against a number of cell lines to determine in vitro cytotoxicity of small molecules. This particular assay uses a human lymphoblastoid cell line (LYMP2-016) purchased from Coriell Institute for Medical Research.
# NCGC Assay Protocol Summary:
# The CellTiter-Glo luminescent cell viability assay (Promega) is a homogeneous method to measure the number of viable cells in culture. The end point readout of this assay is based on quantitation of intracellular ATP, an indicator of metabolic activity, using the luciferase reaction. Luciferase catalyzes the oxidation of beetle Luciferin to oxyluciferin and light in the presence of ATP. The luminescent signal is proportional to amount of ATP present.
# Using the CellTiter-Glo luminescent cell viability assay, the amount of cellular ATP was measured in the lymphoblastoid cell line with complete culture medium following compound treatment for 24 hours. The assay was performed in opaque white Kalypsys 1536-well plates. In the screen, tetraoctylammonium bromide was used as positive control. Library compounds were measured for their ability to cause acute toxicity in the cell line, as reflected by a decrease in intracellular ATP levels, in a concentration-dependent manner. […] AC50 values were determined from concentration-response data modeled with the standard Hill equation.
# qHTS protocol for CellTiter Glo lymphoblastoid cellular assay
# [Step] [Parameter] [Value] [Description]
# 1. Reagent; 5 uL; 2500 lymphoblastoid cells/well
# 2. Time; 5 hr; 37 C incubation
# 4. Controls; 23 nL; Tetraoctylammonium bromide 6.4pM to 92 uM
# 5. Time; 24 hr; 37 C incubation
# 6. Reagent; 5 uL; CellTiter Glo reagent
# 7. Time; 30 min; Room Temperature
# 8. Detection; Luminescence; Viewlux plate reader
# Keywords: cell viability, cytotoxicity, lymphoblastoid cell line, luminescence, NTPHTS, NTPHTS_NCGC, NIEHS, DSSTox, MLSMR, MLSCN, NIH Roadmap, qHTS, NCGC
# % is set by controls: 0 for no effect and ±100 for the full control effect.
row,SMILES,"activity change, negative = cytotoxicity [%]"
1,Cc1ccc2ccccc2c1[N+](=O)[O-],2.27
2,CCCCCCCCN,2.42
3,c1ccc(Oc2ccccc2)cc1,6.88
4,CC(C)CCOC(=O)/C=C/c1ccccc1,-4.13
5,CCOc1ccc(NC(C)=O)cc1N,-0.789
6,N#CC1(O)CCCCC1,-2.24
7,CC1CCC2CC1C2(C)C (stereo not given),-4.13
8,Nc1cccc([N+](=O)[O-])c1,-12.3
9,O=Cc1ccccc1Cl,0.687
10,CCc1ccccc1,-5.09
11,Clc1ccc(Cl)c(Cl)c1Cl,-5.36
12,CC(=O)Nc1ccc(C)cc1,-4.23
13,CCCCC=O,-0.984
14,CCOC(C)(C)C,-0.58
15,CCCCC(CC)CO (stereo not given),-0.65
16,NCCCCCCN,-1.92
17,CCC(C)O (stereo not given),-1.59
18,Nc1nc(CC(=O)O)cs1,-6.82
19,Cc1ccc(C(C)(C)C)cc1,-4.05
20,CCCC(Cl)CCCC(Cl)CCC(Cl)CCC(Cl)CCC(Cl)CCCC(Cl)CCC (stereo not given),-4.98

row,SMILES,"activity change, negative = cytotoxicity [%]"
1,CC(O)COC(C)(C)C (stereo not given),-3.01
2,CCN(Cc1ccccc1)c1ccccc1,1.81
3,C1CCC2OC2C1 (stereo not given),-3.69
4,Nc1cc(Cl)c(N)c(Cl)c1,-1.77
5,C[C@@H]1CC2(OC3C[C@@]4(C)C5=CC[C@H]6C(C)(C)C(O[C@@H]7OC[C@@H](O)[C@H](O)[C@H]7O)CC[C@@]67C[C@@]57CC[C@]4(C)C31)OC(O)C1(C)OC21 (stereo not given in full),-13.2
6,O=[N+]([O-])c1cccc(C(F)(F)F)c1,-6.99
7,C=Cc1ccccc1C=C,1.7
8,c1ccc2c(c1)ccc1ncccc12,-1.25
9,c1ccc2[nH]cnc2c1,-5.87
10,C=CCCCCCC,-2.77
11,C=C(C)C(=O)OC,-3.1
12,CC(C)(C)OC=O,-24.4
13,CC=O,-0.681
14,C=Cc1ccccn1,-1.11
15,CCCCCCC(=O)O,1.56
16,CCOCC(=O)O,-3.48
17,CC(=O)OC(C)=O,0.304
18,COC(=O)CS,0.448
19,CC=C(Cl)Cl,2.55
20,CNc1ccccc1,-6.8
